Data: PubChem BioAssay AID797 (University of Pittsburgh Molecular Library Screening Center, 2007)
Hit rate of the full screen: of about 200,000 compounds, about 110 (0.055%) were called active. Cut-off read from the data, not from the text of the source: active = inhibition above about 50%; inactive = the rest. What follows is part of a selection rich in actives, with near analogues and random picks from the rest.

Target: Serine/threonine-protein kinase D1 (Homo sapiens) (UniProt Q15139)
Experiment: protein kinase D1 activity blockers – biochemical, fluorescence polarization (AID 797)
Conditions: PKD1 kinase fluorescence polarization assay; stronger effect = higher value; concentration not given here

Sequence of Serine/threonine-protein kinase D1 (Homo sapiens) (Q15139 whole entry, looked up): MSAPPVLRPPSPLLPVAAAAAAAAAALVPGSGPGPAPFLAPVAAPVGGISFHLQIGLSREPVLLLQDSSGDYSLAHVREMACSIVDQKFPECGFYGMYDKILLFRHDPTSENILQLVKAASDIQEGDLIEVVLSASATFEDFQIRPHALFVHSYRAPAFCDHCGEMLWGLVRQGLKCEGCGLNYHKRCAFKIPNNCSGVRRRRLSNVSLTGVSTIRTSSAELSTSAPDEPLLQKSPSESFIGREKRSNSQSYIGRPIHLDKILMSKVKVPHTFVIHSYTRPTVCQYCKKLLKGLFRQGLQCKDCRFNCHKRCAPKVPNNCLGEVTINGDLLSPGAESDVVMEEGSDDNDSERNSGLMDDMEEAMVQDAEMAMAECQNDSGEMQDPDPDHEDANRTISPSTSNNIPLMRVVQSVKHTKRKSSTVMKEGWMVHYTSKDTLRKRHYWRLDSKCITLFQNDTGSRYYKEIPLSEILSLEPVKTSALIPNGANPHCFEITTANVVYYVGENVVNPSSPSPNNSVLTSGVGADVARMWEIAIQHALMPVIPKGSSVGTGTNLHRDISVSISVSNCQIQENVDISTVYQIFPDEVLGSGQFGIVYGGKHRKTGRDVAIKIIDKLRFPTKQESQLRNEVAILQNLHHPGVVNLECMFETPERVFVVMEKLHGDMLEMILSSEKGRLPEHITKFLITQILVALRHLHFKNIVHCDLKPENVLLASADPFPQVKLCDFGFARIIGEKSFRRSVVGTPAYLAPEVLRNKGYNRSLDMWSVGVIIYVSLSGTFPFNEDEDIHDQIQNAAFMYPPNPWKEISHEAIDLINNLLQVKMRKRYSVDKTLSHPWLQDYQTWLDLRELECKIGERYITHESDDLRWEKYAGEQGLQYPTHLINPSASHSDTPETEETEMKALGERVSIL

inhibition, inactive:
O=C(NC1(C(F)(F)F)NC(=O)N(C2CCCCC2)C1=O)c1ccco1 (stereo unspecified) -4.49%, CC(C)(C)NC(=O)NC(=O)CN1CCC(Cc2ccccc2)CC1 -4.14%, CCOc1ccc(-n2c(SCC(=O)NC3CCS(=O)(=O)C3)nnc2-c2cccnc2)cc1 (stereo unspecified) 0.66%, Cc1scc(C(=O)NNC(=S)NCc2ccccc2)c1C -7.68%, CC(Oc1ccc(Cl)cc1)c1ccnn1S(C)(=O)=O (stereo unspecified) -7.83%, O=C(Cc1ccc([N+](=O)[O-])cc1)N/N=C/c1ccco1 -4.83%, C=CCC(C(=O)c1ccccc1)[N+](C)(C)CC=C (stereo unspecified) -3.34%, CCN(CC(=O)Nc1ccccc1OC)C(=O)Cn1cnc2ccccc2c1=O 7.55%, N=C1C(c2nc3ccccc3s2)=C(O)CN1NC(=O)c1ccc([N+](=O)[O-])cc1 -8.3%, CC(C)NC(=S)N1CCN(C(c2ccccc2)c2ccccc2)CC1 3.7%, CSc1cccc(NC(=S)N(Cc2ccccc2)Cc2ccccn2)c1 -9.2%, Cc1c(Br)c([N+](=O)[O-])nn1CC(=O)N1CCN(Cc2ccccc2)CC1 6.58%, CCO[C@H]1OC(C(=O)O)=C[C@@H](C2CCCCC2)[C@@H]1CCCO 1.68%, OC(CNCc1ccc(Cl)c(Cl)c1)c1ccccc1 (stereo unspecified) -3.03%, O=C(CCc1ccccc1)NNC(=O)c1ccc(Br)cc1 4.58%, C/C(=N\OCC(=O)Nc1ccc(Br)cc1)c1cccs1 -6.23%, O=C(NN1C(=O)C2C3C=CC(O3)C2C1=O)c1ccncc1 (stereo unspecified) -9.52%, CCCCCC(=O)NC(=S)NNC(=O)c1ccc([N+](=O)[O-])cc1 -0.76%, CC1CCN(c2ccc(C(=O)NCc3ccc4c(c3)OCO4)cc2[N+](=O)[O-])CC1 0.75%, O=C(N1CCCC1)C12CC3CC(C1)CC(C(=O)N1CCCC1)(C3)C2 -14.2%, O=C1/C(=C/c2cccs2)CCC1C1CCCC1 (stereo unspecified) -1.44%, Cc1ccc(NC(=O)Cn2c(=O)n(CCC(=O)NC3CCN(Cc4ccccc4)CC3)c(=O)c3ccccc32)cc1 0.69%, Cc1ccc(-n2cc(CN(C)Cc3nccn3C)c(-c3cccc(C)c3)n2)cc1 -5.32%, O=C(CSc1ccc(-c2ccc(F)cc2)nn1)Nc1ccc2c(c1)OCCO2 -0.29%, Cc1onc(C(=O)NCc2ccc(F)cc2)c1[N+](=O)[O-] 0.1%, CC(=O)Nc1ccc(S(=O)(=O)N(CCc2ccccc2)CC(=O)N/N=C/c2ccc(C(=O)O)cc2)cc1 5.13%
